Assay results published in the OligoGym collection.

Molecular target: ATOX1
Assay: pooled miR-30 sensor sort-seq; sequence = guide strand
Conditions: shRNA
Note: reference of the scale not given here.

Sequence | sensor-assay potency score (higher = more potent)
TTCAGCACAGCCTCCACAGGTC | -0.0676
TCAGATTCAATGCAGACCTTCT | -0.2
AAGCAGAGTGTCCATGCTGTGC | -1.19
TTTCTTCAGGGTTGCAAGCAGA | -1.16
TCAATGCAGACCTTCTTGTTGG | -0.56
TTTTCTTCAGGGTTGCAAGCAG | 0.404
ATGTCATACTTAACTCCTCCAA | -0.956
TCCAAGCTTATTGAGGACCCGA | -0.663
TGTCATACTTAACTCCTCCAAG | -0.838
TAACTCCTCCAAGCTTATTGAG | -1.42
TTCAATGCAGACCTTCTTGTTG | -0.466
AACTCCTCCAAGCTTATTGAGG | -1.32
TACTTAACTCCTCCAAGCTTAT | -1.31
TTCCTGTTTTCTTCAGGGTTGC | -0.392
TCAATGTCATACTTAACTCCTC | -0.482
ATACTTAACTCCTCCAAGCTTA | -0.272
TATTGAGGACCCGAGAGACAGC | -1.44
TTCTTCAGGGTTGCAAGCAGAG | -0.987
TAGGAAACAGTCTTTCCTGTTT | -0.521
TTGTTGGGCAGGTCAATGTCAT | -0.613
AGTCTTTCCTGTTTTCTTCAGG | -1.75
TTCAGGGTTGCAAGCAGAGTGT | -1.04
AATGCAGACCTTCTTGTTGGGC | -0.556
TTTCCTGTTTTCTTCAGGGTTG | -0.588
